Sampled rows, rich in hits. Any-hit rate of the full collection: about 3%.
PAFAH1B3 inh = PAFAH1B3 enzyme inhibitors, primary screen, biochemical, fluorescence polarization, human | 340,000 tested, 0.28% active | recombinant PAFAH1B3, FP-rhodamine probe | inhibition, % at 3.39 µM | Platelet-activating factor acetylhydrolase IB subunit alpha1 (Homo sapiens), Q15102;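 active means inhibition above the screen-wide average of all tested compounds plus 3 SD, cut at about 25% in these data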
PAFAH2 inh = PAFAH2 enzyme inhibitors, primary screen, biochemical, fluorescence polarization, human; recombinant PAFAH2, FP-rhodamine activity probe; AID 492956, 2010; Platelet-activating factor acetylhydrolase 2, cytoplasmic (Homo sapiens), Q99487; 340,000 tested, 0.99% active; inhibition, % at 3.39 µM;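 active means inhibition above the mean over all tested compounds plus 3 SD, cut at about 30% in these data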;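 further: inhibitors block probe labeling of enzyme so polarization drops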
PAFAH1B2 inh = PAFAH1B2 enzyme inhibitors, primary screen, biochemical, fluorescence polarization, human | Platelet-activating factor acetylhydrolase IB subunit alpha2 (Homo sapiens), P68402 | recombinant PAFAH1B2, FP-rhodamine activity probe | inhibition, % at 3.39 µM | 340,000 tested, 1.2% active;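 active means inhibition above the mean of all tested compounds plus 3 SD, cut at about 24% in these data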
Target sequence (P68402 whole entry, looked up): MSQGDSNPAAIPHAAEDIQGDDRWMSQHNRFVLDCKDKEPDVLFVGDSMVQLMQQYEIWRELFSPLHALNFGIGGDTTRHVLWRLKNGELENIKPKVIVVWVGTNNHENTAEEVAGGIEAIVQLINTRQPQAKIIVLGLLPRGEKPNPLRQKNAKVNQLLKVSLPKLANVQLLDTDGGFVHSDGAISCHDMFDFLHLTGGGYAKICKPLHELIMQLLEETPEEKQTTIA
ATG4B inhibitor = ATG4B protease inhibitors, primary screen, biochemical, fluorescence, uHTS | Cysteine protease ATG4B (Homo sapiens), Q9Y4P1 | ATG4B cleavage of LC3-PLA2, NBD-HPC fluorescence, 1 h | inhibition, % at 8.33 µM | 340,000 tested, 0.51% active; in the data active means inhibition above about 40%
DAGLB inhibitor = DAGLB lipase inhibitors, primary screen, biochemical, fluorescence, HTS; Diacylglycerol lipase-beta (Homo sapiens), Q8NCG7; HEK293T DAGLB membrane lysate, EnzChek fluorogenic substrate; inhibition, % at 5.17 µM; 340,000 tested, 0.059% active; in the data active means inhibition above about 34%
pPAFAH inh = pPAFAH enzyme inhibitors, primary screen, biochemical, fluorescence polarization, human; recombinant pPAFAH, FP-rhodamine probe fluorescence polarization; inhibition, % at 3.39 µM; 330,000 tested, 1.5% active; AID 463082, 2010;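 active means inhibition above the mean inhibition across the screen plus 3 SD, cut at about 25% in these data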;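 further: inhibitors block binding of the rhodamine activity-based probe so polarization drops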
ATG4B conf = ATG4B protease inhibitors, retest, confirmation, biochemical, fluorescence, single concentration; shares compounds with ATG4B inhibitor; ATG4B protease fluorescent substrate cleavage assay; inhibition, % at 8.33 µM; 320 tested, 92% active; AID 504757, 2011; in the data active means inhibition above about 39%
PLA2 ctr = PLA2 enzyme inhibition, counter-screen for ATG4B inhibitor project, biochemical, single concentration, uHTS hits. inhibition, % at 8.33 µM. shares compounds with ATG4B inhibitor. purified PLA2, NBD-C6-HPC fluorescence, 45 min. AID 588402, 2011. 1,600 tested, 66% active; in the data active means inhibition above about 50%
Target sequence (P04054 whole entry, looked up): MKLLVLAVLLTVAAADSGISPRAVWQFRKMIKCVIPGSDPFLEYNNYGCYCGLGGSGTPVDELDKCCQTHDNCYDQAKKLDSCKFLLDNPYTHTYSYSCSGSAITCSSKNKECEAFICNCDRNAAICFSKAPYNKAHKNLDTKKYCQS
Large screens that a line does not name were inactive (follow-up assays come after a bar, where shown).

CNC(=O)C1CC(=O)N(c2ccc(OCC(=O)N3CCCC3)cc2)C1 (stereo not drawn)	none
CC(C)(C)c1ccc(C(CC(=O)O)NC(=O)Cc2ccc(F)cc2)cc1 (stereo not drawn)	none (no result: PAFAH1B3 inh, PAFAH2 inh, PAFAH1B2 inh, ATG4B inhibitor, DAGLB inhibitor)
CCOc1c(Br)cc(C(N)=O)cc1OCc1ccccc1	ATG4B inhibitor 79 | PLA2 ctr 80
O=S1(=O)CCN(c2ccccc2CC(c2c[nH]c3ccccc23)c2c[nH]c3ccccc23)CC1	none (no result: pPAFAH inh)
CCC(CC)CN1CCC(CN2C(=S)NC[C@@H]2[C@@H](C)CC)CC1	none (no result: ATG4B inhibitor, pPAFAH inh)
O=C(O)CC/C(=C\c1ccc(N2CCCC2)c([N+](=O)[O-])c1)c1nc2ccccc2s1	PAFAH1B2 inh 103, ATG4B inhibitor 83 | PLA2 ctr 83
C=CCNC(=S)N1CCC(C(=O)c2ccc(F)cc2)CC1	none
Cc1ccc(C(=O)N2CCN(S(=O)(=O)c3ccc(Br)cc3)CC2)o1	none
CCC(=O)NC(Nc1c(C)n(C)n(-c2ccccc2)c1=O)C(Cl)(Cl)Cl (stereo not drawn)	none
CC1OC23CCCCC2C(C#N)(C(=N)O3)C1(C#N)C#N (stereo not drawn)	none
Cc1oc(-c2ccccc2F)nc1CS(=O)(=O)CC(=O)NCc1ccccc1Cl	ATG4B inhibitor 48.8 | PLA2 ctr 67.1
Cc1ccc(NC(=S)NCc2ccc(Cl)cc2)c(OC(F)F)c1	ATG4B inhibitor 47.0 | PLA2 ctr 54.6
Cc1ccc(N(CC(=O)NC(C)(C)C)C(=O)CCC(=O)Nc2nccs2)c(C)c1	none (no result: pPAFAH inh)
CCN1CCN(c2nc3c(C)cccn3c(=O)c2/C=C(\C#N)S(=O)(=O)c2ccccc2)CC1	ATG4B inhibitor 50.2 | PLA2 ctr 51.6
O=C(Cc1ccc2c(c1)OCCO2)Nc1cc(Cl)ccc1N1CCOCC1	none (no result: pPAFAH inh)
Fc1ccc(CNC(=S)Nc2cccc(Cl)c2)cc1	ATG4B inhibitor 60.9 | PLA2 ctr 67.4
NC(=O)CSc1nnc(COc2ccccc2)n1CCc1ccccc1	ATG4B inhibitor 53.5 | PLA2 ctr inactive
Cc1ccccc1NC(=O)CN1C(=O)S/C(=C\c2cccn2-c2cccc(C(=O)O)c2)C1=O	none
NC(=O)C1Cc2ccccc2CN1C(=O)c1cc(C2CC2)nn1-c1ccccc1 (stereo not drawn)	ATG4B inhibitor 91.5 | PLA2 ctr 92.3
Nc1ncc(Br)cc1S(=O)(=O)Nc1ccccc1F	none
Cc1ccc(C(=O)Nc2ccccc2N2CCOCC2)cc1S(=O)(=O)N1CCOCC1	none
CC(=O)O[C@H]1[C@@H](O)[C@H](O)[C@H](Oc2c(O)c(C)c3c4c2[C@@H](C)CC[C@@H]4[C@@H](C)C[C@H]3C=C(C)C)O[C@H]1C	none
O=C(NCc1ccccc1Cl)c1ccccc1Oc1ccccc1	ATG4B inhibitor 52.7 | PLA2 ctr inactive
NCCCC(=O)O	none
COc1ccc2c(-c3ccccc3)cc(SCC(N)=O)nc2c1	ATG4B inhibitor 58, pPAFAH inh 33 | PLA2 ctr 57
O=S(=O)(c1ccc2c(c1)C(O)c1ccccc1CC2)C(F)(F)F (stereo not drawn)	ATG4B inhibitor 40.1 | PLA2 ctr 59.8
N#CCC(=O)Nc1ccc(C(=O)NCc2cccc(Cl)c2)cc1	ATG4B inhibitor 53 | PLA2 ctr 71
O=C(OC1CCc2ccccc2C1=O)c1ccccc1O (stereo not drawn)	ATG4B inhibitor 77 | PLA2 ctr 79

Source: PubChem BioAssay (several laboratories)
